# Abeta yeast res – A-beta toxicity reversal in yeast; yeast expressing A-beta42, growth rescue, OD600, 48 h; response scale: 0% DMSO, 100% iron-clioquinol control; Potency, µM (titrated, usually from 46.1 µM), most hits filed as activators; 410,000 compounds, 0.063% hits; AID 1347071; also: nearly all actives have a fitted effect of over 55% in size
#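 Yeast A-beta toxicity model in growth medium with pinned compounds, 48 h at 30 C; growth read as absorbance at 600 nm. Normalized to FeCl3/clioquinol equimolar mix (positive) and DMSO (negative).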
# Mm-Cpn inhibitor – inhibitors of Methanococcus maripaludis chaperonin TRiC (MmCpn) | purified Mm-Cpn ATPase, ADP Transcreener TR-FRET | Potency, µM (doses to about 76.9 µM), for inactives: at the top dose activity, negative = inhibition, hits mostly inhibitors | 330,000 compounds, 0.031% hits; also: % is scaled to controls: 0 for no effect and ±100 for the full control effect; nearly all actives have a fitted effect of over 80% in size
#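 Inhibition of chaperonin ATP hydrolysis is measured as reduced ADP production, detected by competitive TR-FRET in which signal falls with ADP. Final enzyme 25 nM and ATP 10 uM, reacted 30 min at 37°C.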
# ClpP mod – qHTS Assay for Activators of ClpP | ATP-dependent Clp protease proteolytic subunit (Bacillus subtilis (strain 168)), P80244 | purified B. subtilis ClpP, FRET peptide cleavage, 20 min | Potency, µM (doses to about 57.5 µM), for the others: at the top dose activity change, negative = active | 340,000 compounds, 1.9% hits; active = well fitted falling curve with a large enough effect; inconclusive = small, poorly fitted or top-dose-only effect; inactive = no such curve, though single readings can be large or run the other way; also: the source files actives as falling curves though it sought activators and does not explain the sign; nearly all actives have a fitted effect of over 65% in size
# Target sequence (P80244 whole entry, looked up): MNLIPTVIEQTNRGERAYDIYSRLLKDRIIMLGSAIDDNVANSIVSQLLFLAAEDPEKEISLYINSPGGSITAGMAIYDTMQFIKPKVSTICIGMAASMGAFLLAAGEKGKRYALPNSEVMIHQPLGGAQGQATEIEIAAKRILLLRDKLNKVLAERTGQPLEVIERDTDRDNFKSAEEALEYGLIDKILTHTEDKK
#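 Buffer: 100 mM Tris/HCl pH8, 100 mM KCl, 0.05% low protease BSA, 2.5% glycerol, 0.01% Tween-20. ClpP 10 microg/mL final; 20 min RT; delta FRET normalized to ADEP and DMSO controls.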
# TDP-43 yeast inh – TDP-43 toxicity inhibition in yeast | Potency, µM (highest dose often 46.1 µM), for the others: top-dose growth rescue (activation), actives largely listed as activators | AID 652104 | TDP-43 expressing yeast growth rescue, BacTiter-Glo, 24 h | 410,000 compounds, 1.8% hits; also: % of control where 0% means no effect; nearly all actives have a fitted effect of over 50% in size
#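 Yeast expressing TDP-43 (pregrown in raffinose, seeded at OD600=0.02 in galactose medium) exposed to compounds 24 hr at 30 deg C. Growth read by BacTiter-Glo luminescence; rescue of toxicity appears as increased signal.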
# aSyn rescue – inhibitors of alpha-synuclein toxicity in yeast | Yeast expressing alpha-synuclein, growth rescue, BacTiter-Glo, 24 h | Potency, µM (top dose mostly 46.1 µM), inactives show at the highest dose growth rescue (activation), hits mostly activators | 370,000 compounds, 0.14% hits; also: % of control where 0% means no effect; nearly all actives have a fitted effect of over 65% in size
#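 Rescue of yeast growth: cells expressing toxic alpha-synuclein, induced in galactose at OD600 0.02, incubated with compound 24 h at 30 C. ATP luminescence quantified growth; inhibitors of toxicity appear as activators.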
# FUS yeast rescue – rescues growth of FUS-expressing yeast. 390,000 compounds, 0.24% hits. S. cerevisiae FUS-expressing, growth rescue, OD600, 24 h. Potency, µM (doses to about 76.6 µM), most hits filed as activators;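 also: plate controls were DMSO vehicle for no effect and reference control for full effect; nearly all actives have a fitted effect of over 55% in size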
#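 Yeast FUS proteinopathy model; galactose-induced FUS (2%), starting OD 0.005. Cpds in dilution series, 24hr, 30C, 99% humidity. Abs 600 nm growth. Pos ctrl CP55940 (top 92uM final); neg ctrl DMSO.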
# * = called active by the depositor; i = inactive; ? = inconclusive; nt = no result given; [ ] = dose if it differs, or a comment. Only some compounds are listed: those with a hit (about 3.6% of all), similar ones and a draw of the others. Unless noted, calls follow the shape of the dose curve; as a rule, active = well fitted curve in the direction sought with a large enough effect; inconclusive = small, poorly fitted or top-dose-only effect, or another doubt; inactive = no such curve, though single readings can be large; an effect the other way counts as inactive or inconclusive. Potency is read from the fitted curve at half-maximal effect.
SMILES,Abeta yeast res,Mm-Cpn inhibitor,ClpP mod,TDP-43 yeast inh,aSyn rescue,FUS yeast rescue
O=C(COc1ccc2c3c(c(=O)oc2c1)CCC3)NCc1cccnc1,i,-4%,4%,-7%,-2%,i
CCOC(=O)N1CCN(/[N+]([O-])=N/Oc2ccc(C(F)(F)F)cc2[N+](=O)[O-])CC1,nt,nt,nt,nt,-14%,nt
COc1ccccc1CN1CCC(CNC(=O)c2cnn(-c3ccc(Cl)cc3)c2C2CCN(C(=O)OC(C)(C)C)CC2)CC1,i,nt,1%,13%,nt,i
COc1cccc(-c2nnc3sc(C4CCCCC4)nn23)c1,i,-1%,-4%,?,-4%,i
Cc1cc(C)c[n+](CC(=O)c2cc3ccccc3oc2=O)c1,i,0%,28µM*,6%,-1%,i
Cc1ccc2nc(-c3ccc(SCC(=O)Nc4nc(C)cs4)nc3)[nH]c2c1,i,2%,7.9µM*,-5%,-1%,i
O=C(O)CCc1ccc(-c2cccs2)o1,i,0%,-9%,?,14µM*,i
Cc1cc(C)n(-c2cc(C(C)(C)C)nc3c(-c4ccccc4)cnn23)n1,i,-5%,nt,14µM*,-6%,i
CC(=O)Nc1ccc(-c2nnc(SCc3ccccc3)n2C)cc1,nt,nt,0%,nt,5%,nt
CC(C)C[C@@H]1COc2cc(N3CCCC3)ccc2S(=O)(=O)N1C,nt,nt,nt,nt,nt,i
Cc1cccc(CNC(=O)c2ccc(NC(=O)N3CCSc4ccccc43)cc2)c1,i,nt,-2%,21%,nt,i
COc1cc2nc(N3CCCCC3)nc(NC(C)C)c2cc1OC,nt,nt,4%,nt,-5%,nt
NCC1OC(O[C@H]2[C@H](O)[C@@H](OC3C(O)C(N)CC(N)C3OC3OC(CO)C(O)C(O)C3N)O[C@@H]2CO)C(N)C(O)C1O (stereo not given in full),nt,nt,nt,nt,-10%,nt
NC(=O)C1CCN(c2nc(-c3cccc4sc5ccccc5c34)cs2)CC1,nt,-4%,nt,nt,nt,nt
FC(F)(F)c1ccccc1Cc1c(C2CCCCC2)nc2ccc(Br)cn12,i,nt,-2%,?,-39%,i
Cc1ccc(S(=O)(=O)N2CCN(c3nc(-c4cccs4)nc4nc[nH]c34)CC2)cc1,nt,nt,?,nt,-10%,nt
CCOC(=O)c1cc(C#N)c(NCc2ccccc2)nc1C,i,1%,32µM*,1%,-6%,i
O=C(/C=C/c1c(F)cccc1Cl)c1ccc(O)cc1,?,-1%,0%,7.9µM*,?,i
CCOC(=O)c1csc(NC(=O)C2CCCN(S(=O)(=O)c3ccccc3)C2)n1 (stereo not given),nt,nt,nt,nt,nt,i
COCCNc1nc(C)cc(-c2cc(-c3ccc(Cl)cc3)on2)n1,i,0%,4%,?,3%,i
COc1ccc(CCNC(=O)c2cnc3sc(N4CCCC4)nn3c2=O)cc1OC,i,nt,11µM*,22%,nt,i
Cn1c(=O)n(CCc2ccccc2)c(=O)c2c1nc1n2CCCN1CCc1ccccc1,i,2%,-9%,13µM*,1%,i
N/C(=N\OC(=O)c1ccc2c(c1)OCO2)c1cccc(Br)c1,i,-6%,nt,6.3µM*,-38%,i
COc1cccc(-c2nc(CCl)cs2)c1,i,-3%,-16%,11µM*,-8%,i
O=S1(=O)CCOC[C@H](Cc2ccccc2)N1Cc1cccc(Cl)c1,i,nt,1%,?,17%,i
SMILES,Abeta yeast res,Mm-Cpn inhibitor,ClpP mod,TDP-43 yeast inh,aSyn rescue,FUS yeast rescue
Cc1ccc(-n2nc(CO)c(C(=O)NCc3cccs3)n2)cc1,i,nt,?,6%,nt,i
CC(=O)Oc1ccc(Oc2ccc(-c3noc(C)n3)cc2)cc1,i,1%,1%,11µM*,-13%,i
COc1ccc(Cn2ccnc2SCC(=O)NCc2ccccc2)cc1,i,nt,-2%,0%,nt,i
CCOc1cc(S(=O)(=O)NCc2ccc(OC)cc2)c(OCC)cc1-n1cnnn1,i,0%,22µM*,-10%,-10%,i
COc1ccc(S(=O)(=O)Nc2cccc3c2O[C@H](CN(C)S(=O)(=O)c2ccc(Cl)cc2)[C@H](C)CN([C@H](C)CO)C3=O)cc1,i,0%,-4%,0%,-7%,10µM*
CCCNC(=O)Nc1nc2ccccc2s1,i,1%,0%,14%,12%,i
CN(C)C(=O)c1cccc(-c2cccc(-c3nc(C(=O)NCc4ccccc4)cc4c3[C@H](CCO)N(S(=O)C(C)(C)C)C4)c2)c1 (stereo not given in full),i,nt,-3%,16%,-1%,i
Cc1cc(C(=O)CSc2cccc[n+]2[O-])c(C)n1-c1ccc(OC(F)F)cc1,i,1%,0%,14µM*,-7%,i
COc1ccc(-c2csc3ncnc(N4CCN(c5ccc(OC)cc5)CC4)c23)cc1,i,-7%,-18%,11µM*,10%,i
COc1ccc(-c2c(C)nn3c(C(F)(F)F)cc(C)nc23)cc1,i,nt,2%,27%,-5%,i
COc1cnc(-c2ccccn2)nc1Oc1ccc(F)cc1F,22µM*,-6%,nt,19%,-11%,i
COc1ccccc1NC(=O)CSc1nc(-c2ccc(C(C)(C)C)cc2)c(C#N)c(=O)[nH]1,i,nt,-1%,2%,nt,?
CNC(=O)C1CCC(Cn2c(=O)[nH]c3ccsc3c2=O)CC1 (stereo not given),i,nt,-1%,?,nt,i
Cc1sc2ncn(/N=C/c3cn(-c4ccccc4)nc3-c3ccccc3)c(=O)c2c1C,nt,nt,nt,nt,0%,nt
CC1CCCN(CCCNC(=O)c2cc3c(Cl)nc4ccccc4c3s2)C1 (stereo not given),i,0%,-3%,-2%[0.397 µM],7%,i
O=C(c1cccnc1)N1CCc2ccccc2C1,i,56µM*,-5%,-9%,1%,i
COc1ccc2[nH]c(C)c(C(=O)CNc3nccs3)c2c1,nt,nt,-3%,nt,1%,nt
CC(C)CCNc1nc(-c2ccco2)c2c(c1C#N)CCCC2,i,-2%,14µM*,2%,4%,i
Cc1ccc(CN2c3ccccc3S(=O)(=O)c3ccccc32)cc1,i,nt,?,?,nt,i
COc1ccc(C2=NN(S(C)(=O)=O)C(c3cn(-c4ccccc4)nc3-c3cccs3)C2)cc1 (stereo not given),i,nt,14µM*,26%,nt,i
